Source: PubChem BioAssay (several laboratories)
Shown are actives, neighbours in structure and some others; about 3.5% of the full set was active somewhere.
PG9 binder = PG9 antibody binding by small molecule; TR-FRET gp120-PG9 antibody binding; inhibition, % at 6.7 µM; 0.43% of 360,000 active; AID 624416; in the data active means inhibition above about 8.5%
MBD2 inh = inhibitors of human MBD2 binding to methylated oligonucleotide; Q9UBB5; TR-FRET; inhibition, % at 4.4 µM; 0.31% of 370,000 active; AID 686964; in the data active means inhibition above about 13%
UHRF1 binding = UHRF1 methyl-DNA binding inhibition; AID 687016; 0.75% of 370,000 active; UHRF1 binding to methylated oligo, TR-FRET; inhibition, % at 4.4 µM; Q96T88;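 further: UHRF1 SRA domain binding a hemimethylated CpG hairpin DNA probe; 0% = median of test compound wells and 100% = reference inhibitor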
Target sequence (Q96T88 whole entry, looked up, the tested form may be a part): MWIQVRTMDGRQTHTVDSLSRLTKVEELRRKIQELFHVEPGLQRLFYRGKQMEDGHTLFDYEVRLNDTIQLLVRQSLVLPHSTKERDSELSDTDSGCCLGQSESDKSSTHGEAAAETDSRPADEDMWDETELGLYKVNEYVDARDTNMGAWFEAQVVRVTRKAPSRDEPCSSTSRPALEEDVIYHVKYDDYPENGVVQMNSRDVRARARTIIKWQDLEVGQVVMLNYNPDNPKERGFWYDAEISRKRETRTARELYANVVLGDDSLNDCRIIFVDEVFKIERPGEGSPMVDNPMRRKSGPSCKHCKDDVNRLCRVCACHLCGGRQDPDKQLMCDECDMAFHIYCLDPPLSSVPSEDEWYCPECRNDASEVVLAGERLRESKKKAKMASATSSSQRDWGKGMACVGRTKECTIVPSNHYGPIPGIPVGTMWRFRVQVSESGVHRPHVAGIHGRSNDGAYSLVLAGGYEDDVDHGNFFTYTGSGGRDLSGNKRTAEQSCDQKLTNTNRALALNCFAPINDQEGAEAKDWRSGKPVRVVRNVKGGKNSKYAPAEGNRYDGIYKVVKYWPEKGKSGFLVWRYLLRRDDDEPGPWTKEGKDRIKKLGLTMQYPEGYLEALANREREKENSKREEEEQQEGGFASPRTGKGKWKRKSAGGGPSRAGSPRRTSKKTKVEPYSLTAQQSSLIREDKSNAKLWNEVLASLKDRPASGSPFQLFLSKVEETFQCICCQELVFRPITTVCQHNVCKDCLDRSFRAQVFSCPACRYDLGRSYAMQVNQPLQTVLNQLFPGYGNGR
rCAG RNA binder = binds r(CAG) RNA repeats. 1.3% of 370,000 active. r(CAG) RNA repeat, TO-PRO-1 dye displacement fluorescence. inhibition, % at 3 µM. AID 651821;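 active means inhibition above the plate cutoff, the mean of all test compounds on that plate plus 3 SD, cut at about 35% in these data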;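 further: 0% = DMSO alone and 100% = 100 µM mitoxantrone as full dye displacement; higher means more dye released from RNA so lower well fluorescence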
DNMT1 inh = inhibitors of human DNMT1; AID 588458; DNMT1 molecular beacon, Hinp1I cleavage, fluorescence; 0.83% of 360,000 active; P26358; inhibition (reported as % activation of signal), % at 10 µM; in the data active means inhibition above about 50%
LEDGF integ inh = blocks HIV-1 LEDGF/p75-dependent DNA integration | TR-FRET IN-LEDGF/p75 DNA integration, Eu/Cy5 | inhibition, % at 3.7 µM | 0.64% of 370,000 active | AID 743269;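 active means inhibition above the screen-wide mean plus 3 SD, cut at about 13% in these data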;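 further: signal is the Cy5 over europium emission ratio at 671 and 618 nm; 0% = plate median of compound wells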
UHRF1 ctr MBD2 = UHRF1 methyl-oligo binding inhibition as MBD2 counter-screen. shares compounds with MBD2 inh. UHRF1 binding to methylated oligonucleotide, TR-FRET. inhibition, % at 4.4 µM. 25% of 1,000 active. AID 720530;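 further: UHRF1 SRA domain binding a labeled hemimethylated CpG hairpin DNA; 0% = vehicle only and 100% = reference inhibitor with vehicle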
MBD2 DBD conf = confirmation of human MBD2-DBD methylated oligonucleotide binding inhibitors; inhibition, % at 4.4 µM; 26% of 1,000 active; shares compounds with MBD2 inh; TR-FRET MBD2-DBD binding to methylated oligonucleotide; AID 720531; in the data active means inhibition above about 14%
Active calls of the source: *; nt = no result given. Unless noted, no stated cut-off is given here; in the data, active means inhibition above about 21%; inactive means the rest.

SMILES	PG9 binder	MBD2 inh	UHRF1 binding	rCAG RNA binder	DNMT1 inh	LEDGF integ inh	UHRF1 ctr MBD2	MBD2 DBD conf
O=C(N[C@@H](Cc1cccnc1)C(=O)N1CCC[C@H]1C(=O)NCCc1ccccc1Cl)c1ccccc1	-1	-1	0	-1	nt	1	nt	nt
O=C(COc1ccc2c3c(c(=O)oc2c1)CCCC3)N[C@@H](Cc1ccccc1)C(=O)O	-1	-4	0	26	0	0	nt	nt
O=C(Cc1ccc(Cl)cc1)OCC(=O)N1CCCCCC1	0	-2	1	0	4	2	nt	nt
CC(C)CCOc1ccc(C(=O)NCC(c2cccs2)N2CCOCC2)cc1 (configuration not stated)	1	-4	-6	-10	-3	-2	nt	nt
Cc1nc(NCCc2ccc(S(N)(=O)=O)cc2)c2c(C)c(C)sc2n1	0	-1	-2	4	-2	1	nt	nt
C/C(=N\NC(=O)C1CCCN(S(=O)(=O)c2ccccc2)C1)c1ccccn1 (configuration not stated)	1	16*	-2	4	-1	-2	6	7
C[C@@H]1CN([C@H](C)CO)S(=O)(=O)c2ccc(Br)cc2O[C@H]1CN(C)C(=O)Nc1cccc(F)c1	3	-3	3	5	-5	-4	nt	nt
CCC(=O)c1ccc(OCC(=O)NCc2ccccc2CN2CCCC2)cc1	-2	35*	1	1	-2	5	6	3
O=C(NCCc1ccccc1)OCc1cn(Cc2cccc(Cl)c2)nn1	nt	-1	1	-2	nt	4	nt	nt
O=C(Cn1cc(COc2cccc([N+](=O)[O-])c2)nn1)c1ccc(O)cc1	1	13*	21*	5	24	6	11	9
Cc1nc2c(nc1C)C(=O)c1ccccc1C2=O	-3	-11	-1	0	-8	2	nt	nt
CN(C(=O)[C@H]1O[C@@H](n2cnc(C(N)=O)n2)[C@H](O)[C@@H]1O)c1ccccc1	1	-1	1	2	nt	-6	nt	nt
C[N+]1(CC(=O)NNc2c3ccccc3nc3ccccc23)CCOCC1	-20	40*	29*	5	nt	1	34*	31*
CC(=O)Nc1ccc(NS(=O)(=O)c2ccc(Cl)s2)cc1	-2	-7	0	-2	-3	4	nt	nt
CC(=O)OC[C@@H]1CN(Cc2ccccc2)C[C@H](n2ccc3c(N)ncnc32)O1	1	36*	1	1	3	0	11	2
O=C(Nc1cccnc1)C1(c2ccccc2)CCCC1	-1	16*	23*	-2	2	3	6	2
Cc1ccc(S(=O)(=O)N(C)C)cc1NC(=O)CCc1ccccc1	-3	21*	2	-2	2	-1	8	3
O=C(NCCCN1CCCC1=O)Nc1ccc(Cl)cc1	1	14*	1	-1	2	2	5	3
COc1cc(-c2cc(C(=O)Nc3ccc(S(=O)(=O)Nc4ncccn4)cc3)c3ccccc3n2)cc(OC)c1OC	1	-5	3	5	-3	0	nt	nt
Cc1cccc(-c2nnc(SCC(=O)N3CCOCC3)o2)c1	0	-1	0	-1	3	4	nt	nt
COc1ccc(/C=C2/SC(=S)N(CC(=O)O)C2=O)cc1OCc1ccc(Cl)cc1	0	-1	-3	29	3	11	nt	nt
O=C(NCc1cccc(Cl)c1)c1ccc(-n2ccnc2)c2ccoc12	0	14*	22*	1	28	0	7	8
CNc1c2cccc(C)c2nc2c(C(=O)NCCN(C)C)cccc12	-2	91*	61*	5	-198	8	55*	103*
COc1ccc2oc3cc(C)[n+]([O-])c(-c4ccc(Cl)cc4)c3c2c1	0	13*	19	-5	3	1	1	2
CNC(=S)N(Cc1cc2cc(OC)c(OC)cc2[nH]c1=O)C1CCCC1	-1	20*	2	0	0	-2	11	3
SMILES	PG9 binder	MBD2 inh	UHRF1 binding	rCAG RNA binder	DNMT1 inh	LEDGF integ inh	UHRF1 ctr MBD2	MBD2 DBD conf
CCCOCc1ccc(O)c2ncccc12	1	19*	-1	4	1	-2	0	2
Cc1ccc(Cl)c(OCC(=O)NC2CCN(Cc3ccccc3)CC2)c1	0	0	-2	-8	0	4	nt	nt
CCC(=O)c1cn(CC(=O)O)c2ccccc12	-2	0	-2	1	0	2	nt	nt
COC(C(=O)N1CCC(CCC(=O)Nc2ccccc2)CC1)c1ccccc1 (configuration not stated)	-2	15*	27*	-8	0	-3	4	4
COc1ccc(NC(=O)CSc2nnc(COc3ccccc3)n2Cc2ccco2)cc1OC	0	-3	-1	2	1	-2	nt	nt
C=CCn1c(SCC(N)=O)nc2scc(-c3ccc(C)o3)c2c1=O	-4	14*	10	6	-1	-5	2	0
CCOC(=O)[C@]12CCCC3=C1N(CCC3)C(=O)[C@@H](CC(=O)N1CCN(C(=O)C3CC3)CC1)C2	nt	2	2	-2	nt	0	nt	nt
CCC(=O)NCc1cc(-c2nn(C)c(=O)c3ccccc23)ccc1C	1	0	1	-5	1	-3	nt	nt
COC(=O)c1ccc(NC(=O)CCc2nnc3ccc(NCc4ccco4)nn23)cc1	-1	14*	8	11	8	1	4	4
C[C@H]1CN([C@@H](C)CO)C(=O)CCCn2nncc2CO[C@@H]1CN(C)Cc1cccc(O)c1	-2	3	14	-1	6	-2	nt	nt
Cc1cc2c(=Cc3ccc(N(C)C)cc3)c3ccccc3n2[n+]1C	-30	32*	47*	9	12	0	60*	64*
CCC(=O)Nc1cccc(C2=NOC3(C2)C[C@@H](C(N)=O)N(C(=O)COc2ccc(Cl)cc2)C3)c1 (some centres not stated)	-2	0	1	0	-5	3	nt	nt
NC(=S)N=Nc1c(O)cc(O)c2[nH]c(=O)ccc12	-7	15*	42*	28	66*	30*	17	10
COc1cccc(-n2c(SCC(=O)N3CCc4ccccc43)nnc2-c2c[nH]c3ccccc23)c1	-1	3	-1	4	27	4	nt	nt
COc1ccccc1N1CCN(CCCN=C2CC(=O)N(C)C(=O)N2C)CC1	1	-5	1	-2	7	2	nt	nt
NS(=O)(=O)c1ccc(Nc2nc(-c3ccc(F)cc3)cs2)cc1	0	3	-3	25	-6	0	nt	nt
